# Reference: paper PMC7862700, “An all-to-all approach to the identification of sequence-specific readers for epigenetic DNA modifications on cytosine”
# What was measured:
# Experiment in all cases: DAPPL (digital affinity profiling via proximity ligation, sequencing); 10 mM Tris-HCl pH 7.5, 50 mM NaCl, 1 mM DTT, 4% glycerol, room temperature, 30 min; GST-TFs on glutathione beads, 16-mer random dsDNA library, 0.1% formaldehyde crosslink after washing; high values mean tight binding
# Details in all cases: protein: recombinant; tags: N-terminal GST; dsDNA, one strand shown
# FLI1 = target: T1, FLI1 (Homo sapiens, UniProt Q01543 1-452)
# T1 sequence: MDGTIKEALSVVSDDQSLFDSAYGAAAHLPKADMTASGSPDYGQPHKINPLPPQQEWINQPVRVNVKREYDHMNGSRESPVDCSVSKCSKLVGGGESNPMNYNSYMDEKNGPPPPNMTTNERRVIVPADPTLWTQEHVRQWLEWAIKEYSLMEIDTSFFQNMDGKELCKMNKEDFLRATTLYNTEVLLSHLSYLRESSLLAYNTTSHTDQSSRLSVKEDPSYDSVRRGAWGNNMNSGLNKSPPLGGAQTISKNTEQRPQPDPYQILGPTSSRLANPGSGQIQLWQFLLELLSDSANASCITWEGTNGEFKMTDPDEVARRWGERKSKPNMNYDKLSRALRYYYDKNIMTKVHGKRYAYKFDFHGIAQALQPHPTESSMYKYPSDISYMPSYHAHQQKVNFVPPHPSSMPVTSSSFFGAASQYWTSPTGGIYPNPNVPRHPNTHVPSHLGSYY
# Summary of the method: (§1)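 Human transcription factors were made in yeast as GST fusions, captured on glutathione beads and barcoded with DNA. With a tag-only sample included, the pool was incubated with 200 nmole of a random double-stranded 16-mer DNA library in Tris/NaCl/DTT/glycerol buffer at room temperature for 30 min, then crosslinked with 0.1% formaldehyde after washing, ligated by proximity, amplified and sequenced. For binding signal, each hexamer's read frequency for a factor is divided by its frequency for the tag-only sample.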
# ELK1 = target: T2, ELK1 (Homo sapiens, UniProt P19419 1-428)
# T2 sequence: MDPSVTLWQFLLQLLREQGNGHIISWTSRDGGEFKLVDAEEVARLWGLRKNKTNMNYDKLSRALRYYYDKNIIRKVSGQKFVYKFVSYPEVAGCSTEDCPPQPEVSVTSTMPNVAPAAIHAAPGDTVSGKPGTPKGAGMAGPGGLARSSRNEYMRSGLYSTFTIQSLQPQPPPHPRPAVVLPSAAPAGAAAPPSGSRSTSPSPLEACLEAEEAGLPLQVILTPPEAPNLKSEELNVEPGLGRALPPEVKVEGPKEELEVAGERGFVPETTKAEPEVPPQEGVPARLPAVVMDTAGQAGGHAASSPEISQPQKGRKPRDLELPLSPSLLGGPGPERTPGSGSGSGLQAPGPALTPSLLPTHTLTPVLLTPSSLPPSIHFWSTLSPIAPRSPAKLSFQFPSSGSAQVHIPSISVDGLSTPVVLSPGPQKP
# Summary of the method: as §1
# GABPA = target: T3, GABPA (Homo sapiens, UniProt Q06546 1-454)
# T3 sequence: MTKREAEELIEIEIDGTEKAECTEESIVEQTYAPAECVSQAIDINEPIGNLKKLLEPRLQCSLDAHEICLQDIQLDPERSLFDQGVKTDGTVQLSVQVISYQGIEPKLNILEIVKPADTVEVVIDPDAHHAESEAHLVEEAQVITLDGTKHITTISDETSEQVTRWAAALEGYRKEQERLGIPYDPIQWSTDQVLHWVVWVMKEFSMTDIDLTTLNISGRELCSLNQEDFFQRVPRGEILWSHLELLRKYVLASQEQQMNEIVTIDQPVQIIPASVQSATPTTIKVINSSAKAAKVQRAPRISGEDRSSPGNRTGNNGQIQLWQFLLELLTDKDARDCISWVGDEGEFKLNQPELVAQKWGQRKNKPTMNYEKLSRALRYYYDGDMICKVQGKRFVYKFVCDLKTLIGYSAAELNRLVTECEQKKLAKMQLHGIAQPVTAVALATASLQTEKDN
# Summary of the method: as §1
# ERG = target: T4, ERG (Homo sapiens, UniProt P11308 1-479)
# T4 sequence: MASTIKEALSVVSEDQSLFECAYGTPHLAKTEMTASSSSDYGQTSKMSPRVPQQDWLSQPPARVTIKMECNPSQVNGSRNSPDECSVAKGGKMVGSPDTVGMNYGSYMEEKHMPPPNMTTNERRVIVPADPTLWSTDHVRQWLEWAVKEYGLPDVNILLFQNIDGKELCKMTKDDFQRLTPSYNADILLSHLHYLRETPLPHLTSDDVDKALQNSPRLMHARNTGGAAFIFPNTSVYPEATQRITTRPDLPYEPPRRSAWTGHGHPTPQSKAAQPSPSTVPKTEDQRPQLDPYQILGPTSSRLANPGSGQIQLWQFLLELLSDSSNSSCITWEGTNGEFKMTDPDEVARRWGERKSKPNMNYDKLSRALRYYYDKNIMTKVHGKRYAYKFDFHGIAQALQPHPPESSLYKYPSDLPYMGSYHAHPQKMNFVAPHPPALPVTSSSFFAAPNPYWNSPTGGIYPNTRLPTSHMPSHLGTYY
# Summary of the method: as §1
# ELF1 = ELF1 (Homo sapiens, UniProt P32519 1-619)
# Summary of the method: as §1
# EHF = target: T5, EHF (Homo sapiens, UniProt Q9NZC4 1-300)
# T5 sequence: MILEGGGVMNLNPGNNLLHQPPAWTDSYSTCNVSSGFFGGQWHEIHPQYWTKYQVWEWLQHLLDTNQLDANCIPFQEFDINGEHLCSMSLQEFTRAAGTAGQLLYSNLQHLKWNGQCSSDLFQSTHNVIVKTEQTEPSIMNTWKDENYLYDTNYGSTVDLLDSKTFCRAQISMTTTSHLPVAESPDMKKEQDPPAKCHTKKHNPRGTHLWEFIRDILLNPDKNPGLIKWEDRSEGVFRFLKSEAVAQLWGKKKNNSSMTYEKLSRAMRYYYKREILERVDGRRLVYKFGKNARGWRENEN
# Summary of the method: as §1
# SPI1 = SPI1 (Homo sapiens, UniProt P17947 1-270)
# Summary of the method: as §1
# SPIB = SPIB (Homo sapiens, UniProt Q01892 1-262)
# Summary of the method: as §1
# ELK3 = target: T6, ELK3 (Homo sapiens, UniProt P41970 1-407)
# T6 sequence: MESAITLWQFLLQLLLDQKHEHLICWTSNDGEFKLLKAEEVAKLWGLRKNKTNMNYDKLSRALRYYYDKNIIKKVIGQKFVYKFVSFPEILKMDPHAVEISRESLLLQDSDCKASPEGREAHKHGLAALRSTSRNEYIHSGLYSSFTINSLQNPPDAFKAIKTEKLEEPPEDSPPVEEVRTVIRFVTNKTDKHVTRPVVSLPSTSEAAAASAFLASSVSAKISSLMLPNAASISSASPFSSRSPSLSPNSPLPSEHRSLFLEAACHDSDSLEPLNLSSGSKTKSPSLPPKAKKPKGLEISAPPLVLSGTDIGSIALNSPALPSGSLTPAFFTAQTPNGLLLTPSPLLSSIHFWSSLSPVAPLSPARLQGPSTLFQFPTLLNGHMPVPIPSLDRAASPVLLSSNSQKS
# Summary of the method: as §1
# ELF1, sequence (P32519 whole entry): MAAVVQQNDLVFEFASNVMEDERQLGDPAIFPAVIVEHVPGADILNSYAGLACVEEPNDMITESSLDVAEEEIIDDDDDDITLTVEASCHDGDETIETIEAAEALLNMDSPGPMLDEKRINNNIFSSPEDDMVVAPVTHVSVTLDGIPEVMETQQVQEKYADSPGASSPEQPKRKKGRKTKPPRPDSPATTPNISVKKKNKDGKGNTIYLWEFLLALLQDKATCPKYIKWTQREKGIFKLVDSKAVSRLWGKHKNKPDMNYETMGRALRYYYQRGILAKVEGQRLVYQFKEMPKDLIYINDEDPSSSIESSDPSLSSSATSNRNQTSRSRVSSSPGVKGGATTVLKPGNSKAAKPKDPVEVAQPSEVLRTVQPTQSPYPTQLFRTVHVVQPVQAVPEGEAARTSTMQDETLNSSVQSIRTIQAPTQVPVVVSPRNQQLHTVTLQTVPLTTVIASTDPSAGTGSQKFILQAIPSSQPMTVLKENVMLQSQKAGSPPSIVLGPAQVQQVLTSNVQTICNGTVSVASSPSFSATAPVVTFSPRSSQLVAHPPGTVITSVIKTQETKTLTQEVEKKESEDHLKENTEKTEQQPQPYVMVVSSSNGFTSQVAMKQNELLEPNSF
# SPIB, sequence (Q01892 whole entry): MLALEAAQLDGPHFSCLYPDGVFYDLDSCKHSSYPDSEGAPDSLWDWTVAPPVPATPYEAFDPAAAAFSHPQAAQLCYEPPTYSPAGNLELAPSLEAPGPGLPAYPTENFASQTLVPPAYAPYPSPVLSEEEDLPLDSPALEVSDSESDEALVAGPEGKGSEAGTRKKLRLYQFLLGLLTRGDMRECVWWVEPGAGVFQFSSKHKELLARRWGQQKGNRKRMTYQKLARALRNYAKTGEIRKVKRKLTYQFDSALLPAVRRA
Sequence,binding signal (FLI1),binding signal (ELK1),binding signal (GABPA),binding signal (ERG),binding signal (ELF1),binding signal (EHF),binding signal (SPI1),binding signal (SPIB),binding signal (ELK3)
TCCACC,"1.22 fold enrichment (6-mer frequency, TF over GST control)","1.18 fold enrichment (6-mer frequency, TF over GST control)","1.21 fold enrichment (6-mer frequency, TF over GST control)","1.19 fold enrichment (6-mer frequency, TF over GST control)","1.2 fold enrichment (6-mer frequency, TF over GST control)","1.28 fold enrichment (6-mer frequency, TF over GST control)","1.19 fold enrichment (6-mer frequency, TF over GST control)","1.3 fold enrichment (6-mer frequency, TF over GST control)","1.18 fold enrichment (6-mer frequency, TF over GST control)"
CCCACG,"1.17 fold enrichment (6-mer frequency, TF over GST control)","1.2 fold enrichment (6-mer frequency, TF over GST control)","1.26 fold enrichment (6-mer frequency, TF over GST control)","1.09 fold enrichment (6-mer frequency, TF over GST control)","1.19 fold enrichment (6-mer frequency, TF over GST control)","1.2 fold enrichment (6-mer frequency, TF over GST control)","1.08 fold enrichment (6-mer frequency, TF over GST control)","1.16 fold enrichment (6-mer frequency, TF over GST control)","1.29 fold enrichment (6-mer frequency, TF over GST control)"
CGATCC,"1.26 fold enrichment (6-mer frequency, TF over GST control)","1.14 fold enrichment (6-mer frequency, TF over GST control)","1.19 fold enrichment (6-mer frequency, TF over GST control)","1.21 fold enrichment (6-mer frequency, TF over GST control)","1.27 fold enrichment (6-mer frequency, TF over GST control)","1.22 fold enrichment (6-mer frequency, TF over GST control)","1.25 fold enrichment (6-mer frequency, TF over GST control)","1.22 fold enrichment (6-mer frequency, TF over GST control)","1.38 fold enrichment (6-mer frequency, TF over GST control)"
TTCACA,"1.27 fold enrichment (6-mer frequency, TF over GST control)","1.17 fold enrichment (6-mer frequency, TF over GST control)","1.23 fold enrichment (6-mer frequency, TF over GST control)","1.18 fold enrichment (6-mer frequency, TF over GST control)","1.16 fold enrichment (6-mer frequency, TF over GST control)","1.2 fold enrichment (6-mer frequency, TF over GST control)","1.08 fold enrichment (6-mer frequency, TF over GST control)","1.25 fold enrichment (6-mer frequency, TF over GST control)","1.26 fold enrichment (6-mer frequency, TF over GST control)"
GTCTTC,"1.4 fold enrichment (6-mer frequency, TF over GST control)","1.31 fold enrichment (6-mer frequency, TF over GST control)","1.19 fold enrichment (6-mer frequency, TF over GST control)","1.42 fold enrichment (6-mer frequency, TF over GST control)","1.43 fold enrichment (6-mer frequency, TF over GST control)","1.31 fold enrichment (6-mer frequency, TF over GST control)","1.28 fold enrichment (6-mer frequency, TF over GST control)","1.29 fold enrichment (6-mer frequency, TF over GST control)","1.17 fold enrichment (6-mer frequency, TF over GST control)"
TTGATT,"1.48 fold enrichment (6-mer frequency, TF over GST control)","1.32 fold enrichment (6-mer frequency, TF over GST control)","1.31 fold enrichment (6-mer frequency, TF over GST control)","1.29 fold enrichment (6-mer frequency, TF over GST control)","1.29 fold enrichment (6-mer frequency, TF over GST control)","1.26 fold enrichment (6-mer frequency, TF over GST control)","1.18 fold enrichment (6-mer frequency, TF over GST control)","1.26 fold enrichment (6-mer frequency, TF over GST control)","1.2 fold enrichment (6-mer frequency, TF over GST control)"
TCCTGG,"1.66 fold enrichment (6-mer frequency, TF over GST control)","1.47 fold enrichment (6-mer frequency, TF over GST control)","1.69 fold enrichment (6-mer frequency, TF over GST control)","1.85 fold enrichment (6-mer frequency, TF over GST control)","1.69 fold enrichment (6-mer frequency, TF over GST control)","1.66 fold enrichment (6-mer frequency, TF over GST control)","1.63 fold enrichment (6-mer frequency, TF over GST control)","1.74 fold enrichment (6-mer frequency, TF over GST control)","1.55 fold enrichment (6-mer frequency, TF over GST control)"
